High-throughput results from PubChem.
Shown are actives, neighbours in structure and some others; about 2% of the full set was active somewhere.
Rin1-Abl PPI inh: inhibitors of human Rin1-Abl protein interaction | P00519+Q13671 | TR-FRET Rin1/Abl binding, biochemical | inhibition, % at 7.35 µM | actives 0.4% (n = 360,000) | AID 588664; in the data active means inhibition above about 5%, passing the limit was not always enough
TCR-CD3 inh: blocks the human TCR-CD3 interaction; inhibition, % at 9.4 µM; TAMRA-labeled TCR probe fluorescence, biochemical; actives 0.37% (n = 360,000); in the data active means inhibition above about 19%;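 further: recombinant mutant TCR 2C K166C tagged with TAMRA read by polarization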
UHRF1 binding: human UHRF1 methylated DNA binding inhibitors; actives 0.75% (n = 370,000); Q96T88; UHRF1 binding to methylated oligo, TR-FRET; inhibition, % at 4.4 µM; AID 687016; in the data active means inhibition above about 21%;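 further: UHRF1 SRA domain binding a hemimethylated CpG hairpin DNA probe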
LEDGF integ inh: blocks HIV-1 LEDGF/p75-dependent DNA integration | inhibition, % at 3.7 µM | TR-FRET IN-LEDGF/p75 DNA integration, Eu/Cy5 | actives 0.64% (n = 370,000);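 active means inhibition above the screen-wide mean plus 3 SD, cut at about 13% in these data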;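 further: signal is the Cy5 over europium emission ratio at 671 and 618 nm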
MBD2 DNA inh: MBD2-methylated oligo binding inhibition; Q9UBB5; inhibition, % at 4.4 µM; TR-FRET, MBD2 binding to methylated oligonucleotide; actives 0.31% (n = 370,000); in the data active means inhibition above about 13%
Target sequence (Q9UBB5 whole entry, looked up): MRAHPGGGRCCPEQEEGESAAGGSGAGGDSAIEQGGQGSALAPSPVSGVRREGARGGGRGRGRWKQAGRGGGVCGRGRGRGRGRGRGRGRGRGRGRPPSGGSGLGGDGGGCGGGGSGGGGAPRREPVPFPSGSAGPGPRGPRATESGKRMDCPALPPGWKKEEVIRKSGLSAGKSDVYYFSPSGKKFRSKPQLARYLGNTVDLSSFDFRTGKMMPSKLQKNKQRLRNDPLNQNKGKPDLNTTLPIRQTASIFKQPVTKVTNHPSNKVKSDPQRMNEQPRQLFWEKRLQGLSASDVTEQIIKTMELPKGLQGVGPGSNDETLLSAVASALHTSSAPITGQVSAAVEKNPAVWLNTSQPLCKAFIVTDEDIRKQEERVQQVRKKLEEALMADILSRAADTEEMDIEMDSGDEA
Large screens that a line does not name were inactive; ! = not active in a repeat.

Cc1cccc(C(=O)NNC(=O)c2cccc(C)c2)c1	none
COc1cc(/C=C2\SC(=S)N(C(C(=O)O)c3ccccc3)C2=O)ccc1O (stereo not drawn)	none
Nc1c2c(nc3ccccc13)CCCC2	none
OCCN(CC#CC(O)(c1ccccc1)c1cccc(F)c1)CCO (stereo not drawn)	UHRF1 binding 26
C=CC[C@@H](CC(=O)N[C@H](CO)Cc1ccccc1)C(=O)N[C@H](COC(=O)[C@@H](CC=C)CC(=O)OC(C)(C)C)Cc1c[nH]c2ccccc12	UHRF1 binding 26
CC(C)Oc1ccc2ccccc2c1CNC[C@H]1O[C@@H](n2cnc(C(N)=O)n2)[C@H](O)[C@@H]1O	UHRF1 binding 44
Cc1ccc(C)c(S(=O)(=O)/N=C2\C=C(NS(=O)(=O)c3ccccc3)C(=O)c3ccccc32)c1	none
O=C(COC(=O)COc1ccccc1)Nc1ncc([N+](=O)[O-])s1	LEDGF integ inh 32
COCOCCn1cc(CN2CCS(=O)(=O)N(Cc3ccc(-c4ccncc4)cc3)C(CC(C)C)C2=O)nn1 (stereo not drawn)	UHRF1 binding 24
CN1CCN(CC(=O)Nc2ccc(S(=O)(=O)N(C)C)cc2)CC1	UHRF1 binding 22
CCc1noc(C)c1C(=O)NNC(=O)c1nn(C)c(=O)c2ccccc12	UHRF1 binding 30
COc1cccc(N2CC(O)=C(c3nc4ccccc4s3)C2=N)c1	UHRF1 binding 23
O=c1[nH]c2cc3c(cc2cc1CN(Cc1cccs1)Cc1nnnn1Cc1ccco1)OCCO3	none
COC(=O)[C@@]1(C(C)C)N=C(c2cc(OC)c(OC)c(OC)c2)[C@]2(O1)C(=O)N(C)c1ccccc12	none (no result: Rin1-Abl PPI inh)
COc1ccccc1/C=C/C(=O)NCC(=O)N/N=C/c1ccccc1	none
CC(C)C[C@@H](CNCC(=O)[C@H](CC(=O)O)NC(=O)c1[nH]cnc1C(=O)N[C@H](CN)CC(C)C)NC(=O)c1nc[nH]c1C(=O)N[C@@H](C)C(=O)O	UHRF1 binding 22
Cc1ccc(C(=O)NC2CCS(=O)(=O)C2)cc1S(=O)(=O)N1CCCCC1 (stereo not drawn)	UHRF1 binding 25
COc1ccc(/C=N/NC(=O)CCc2n[nH]c(=O)[nH]c2=O)cc1OC	none
CC(C)C[C@@H](CNCC(=O)[C@H](CC(C)C)NC(=O)c1[nH]cnc1C(=O)N[C@@H](C)CN)NC(=O)c1nc[nH]c1C(=O)N[C@@H](C)C(=O)O	UHRF1 binding 23
O=C(Nc1cccc(F)c1)/C(=C/c1ccco1)NC(=O)c1ccco1	none
O=C(OCC(=O)N1CCN(C(=O)c2ccco2)CC1)c1cccc(S(=O)(=O)N2CCc3ccccc32)c1	UHRF1 binding 21
CCCCCCN1CCN(C2CN(Cc3ccccc3)S(=O)(=O)C2)CC1 (stereo not drawn)	none
CC(=O)Nc1ccccc1OCC(=O)NC(C)c1ccccc1 (stereo not drawn)	UHRF1 binding 22
CCOc1ccccc1NC(=O)C1=C(C)NC(=O)NC1c1cccc(OC)c1OC (stereo not drawn)	UHRF1 binding 23
COc1ccccc1OCCSc1nc2ccccc2n1CCC(=O)O	UHRF1 binding 34
CCCCNC(=O)c1nc(-c2ccccc2)oc1-c1ccc(Cl)cc1	none (no result: Rin1-Abl PPI inh)
O=C(Nc1ccncc1Cl)c1ccncc1	none
CC1CCCC(NC(=O)COC(=O)c2ccc(S(=O)(=O)N3CCOCC3)cc2)C1C (stereo not drawn)	UHRF1 binding 21
CCOC(=O)C(=O)Nc1nnc(Cc2ccc(OC)c(OC)c2)s1	none
CCN(CC)CCNc1ncnc2c1sc1nc(N3CCOCC3)c3c(c12)CC(C)(C)SC3	Rin1-Abl PPI inh 18
COc1ccc2nc(C)cc(SCC(=O)N/N=C/c3cccc4ccccc34)c2c1	none
Cc1cc(NS(=O)(=O)c2ccc(NC(=O)CSc3nc4ncc(Br)cc4[nH]3)cc2)nc(C)n1	UHRF1 binding 39
Cc1ccc(C(=O)NCCNC(=O)c2ccccn2)cc1	none
Cc1ccc(NC(=O)C2Cc3ccccc3O/C2=N\O)cc1C (stereo not drawn)	UHRF1 binding 21
CC1CCN(CCCNC(=O)c2ccc3c(Cl)c4c(nc3c2)CCCC4)CC1	none
CCN(CC(=O)NCc1cccs1)S(=O)(=O)c1cccc(C(C)=O)c1	UHRF1 binding 24
Cn1cc(CCOCc2ccccn2)c2ccccc21	none (no result: Rin1-Abl PPI inh)
COc1cc(C)nc(N(C)S(=O)(=O)c2ccccc2Cl)n1	UHRF1 binding 28
C=C1C[C@H](O[C@@H]2O[C@H](CO)[C@@H](O)[C@H](O)[C@H]2O)[C@@H]2[C@H](OC(=O)[C@H]2C)[C@H]2[C@H](C)[C@H](O)C[C@@H]12	none
O=C(Nc1ccc(OC(=O)c2cccs2)cc1)c1ccco1	UHRF1 binding 24
COc1ccc(S(=O)(=O)N2CCOCC2)cc1NC(=O)CSc1nnnn1C1CC1	none
Cc1cc(C)c(NS(=O)(=O)c2ccc3c(c2)oc(=O)n3C)c(C)c1	UHRF1 binding 39
Cc1ccccc1OCc1nc2ccccc2c(=O)n1/N=C/c1c[nH]c2ccccc12	none
CCCCNC(=O)NC1CCN(CC(=O)Nc2ccc3c(c2)OCCO3)CC1	UHRF1 binding 32 (no result: Rin1-Abl PPI inh, TCR-CD3 inh)
CC1(C)Cc2c(c(N3CCOCC3)nc3sc4c(NCCN)ncnc4c23)CO1	none
COC(=O)c1ccc(/C=C/c2c(-c3ccsc3)sc3ccccc23)cc1	UHRF1 binding 23
OCC[C@@H]1C[C@H](O)[C@@H](O)[C@@]2(CCc3ccccc3O2)O1	none
Cc1ccc(C)c2nc(N3CCCC3)c(C#N)cc12	none
COc1ccc(-c2nc3cc(C)c(Br)c(C)n3c2Cc2ccsc2)cc1OC	none (no result: Rin1-Abl PPI inh)
CC1(C)Cc2c(c(-c3ccco3)nc3sc4c(NCCO)ncnc4c23)CO1	none
Cc1ccc(C(=O)CCC(=O)N2CCC(C(N)=O)CC2)cc1	UHRF1 binding 29
Cc1nc(-c2ccccc2)sc1-c1ccnn1C	UHRF1 binding 43
CCCCCCCCN1C(=O)[C@H](CC(=O)NCc2ccccc2)C[C@@]2(C(=O)OCC)CCCC=C12	none (no result: Rin1-Abl PPI inh)
C=CCNC(=O)C1CC1(c1ccc(C)cc1)c1ccc(C)cc1 (stereo not drawn)	none
Cc1cc(Br)cn2c(Cc3cccc(F)c3)c(-c3ccco3)nc12	none (no result: Rin1-Abl PPI inh)
CN1CCOc2ccc(S(=O)(=O)NCCc3ccc(Cl)cc3)cc21	UHRF1 binding 30
CCn1c(SC(C)C(=O)O)nc2sc3c(c2c1=O)CCC3 (stereo not drawn)	UHRF1 binding 28
CCCC/C=C1\CCc2c([nH]c3ccccc23)C1=O	UHRF1 binding 24
O=c1[nH]c2cc3c(cc2cc1CN(Cc1ccccc1)Cc1nnnn1Cc1ccco1)OCCO3	LEDGF integ inh 16
NC(=O)COC(=O)CC1CC2CCC1C2 (stereo not drawn)	UHRF1 binding 21
COc1ccccc1CN(Cc1cc2cc3c(cc2[nH]c1=O)OCCO3)Cc1nnnn1Cc1ccco1	none
Cc1ccccc1SCC(=O)Nc1ccc(N2CCOCC2)cc1	none
